Among the data in PubChem BioAssay (NCI) are growth values, retold here.

The panel holds about 83,000 compounds, 20% with a hit somewhere; the sample as a whole holds those more often.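 The endpoint reported here, percent growth, reads 100 for growth as untreated, 0 for no net growth and -100 for all cells dead.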 A number with no mark means an inactive call. Calls of active or inactive are those of the source.

This assay deals with LOX IMVI melanoma. In words: NCI-60 one-dose screen, 48 h (100 = growth as untreated, 0 = no growth, -100 = all killed). To be noted: 10 µM. On the procedure: Growth inhibition of the LOX IMVI human tumor cell line is measured as a screen for anti-cancer activity. Cells are grown in 96 well plates and exposed to the test compound for 48 hours. Compounds are tested at a single concentration, which is 10^-5 M for most compounds. The reported endpoint is percent growth (GI% or GIPRCNT), where numbers from 0 - 100% represent growth inhibition, and numbers from -100% - 0 represent cell death. For example, a value of 40 represents 60% growth inhibition. A value of 0 means no net growth occurred over the course of the experiment. A value of -40 indicates 40% of cells at the beginning of the experiment died by the end of the experiment. A value of -100 means all cells are dead at the end of the experiment.
NCI-60 Human Tumor Cell Lines Screen was performed using the standard one-dose NCI protocol, which is described in more detail at https://dtp.cancer.gov/discovery_development/nci-60/default.htm.
Compounds with GIPRCNT values below 10 were considered active. Activity score was based on GIPRCNT using the following formula: […]
Score is 0 for GIPRCNT values of 100 or above, 50 for GIPRCNT values of 0, and 100 for GIPRCNT values of -100.
For the compound `O=C(Nc1cccc(NC(=O)Nc2cc(C(F)(F)F)ccc2Cl)c1)Nc1cc(C(F)(F)F)ccc1Cl`, the growth was 10.2%. As for `O=C(N/N=C/c1ccccc1O)Nc1nn[nH]n1`, the growth was 96.4%. Consider `CC(C)=C(NC(=O)c1ccccc1)C(=O)O`, for which the growth was 101%. Consider `O=C1NC(=O)C2C(=O)NC(=O)C1C21CCc2ccccc21` (stereo not given), for which the growth was 102%. Regarding `CCOC(=O)C/C(C)=N\O`, the growth was 100%. With `c1ccc2c(c1)Sc1ccccc1S2`, the growth is 98.2%. For the compound `CCC/C=C(/C(C)=O)C(=O)OCC`, the growth is 102%.

As for `Oc1ccc2c(c1)OCC1(O)Cc3cc(O)c(O)cc3C21` (stereo not given), the growth was 98.2%. With `CC12CC3CC1C(C(=O)O2)C3C(=O)O` (stereo not given), the growth was 99.7%. With `OCCN(CCO)C(=S)S`, the growth was 107%. For `CN(C)c1ccc(C(c2ccc(O)cc2)c2ccc(N(C)C)cc2)cc1` the value was 88%; for `CS(=O)CC1=NC(=N)N=C1CS(C)=O` (stereo not given), 96.7%; for `Cc1cc(OCCO)cc(C)c1Cl`, 98%. For the compound `CCCCCC(C)(CC(=O)O)CC(=O)O`, the growth is 112%. With `COc1ccccc1N1CCN(C(=S)Nc2ccccc2)CC1` the figure was 90.4%; with `OC1OC(COC(c2ccccc2)(c2ccccc2)c2ccccc2)C(O)C(O)C1O` (stereo not given), 93.6%; with `Cc1cc(=O)[nH]c(NN=C2CCCC2)n1`, 110%.

As to `OCC(O)C(O)C(O)C(O)/C=N/O` (stereo not given), the growth is 98.3%. With `O=c1[nH]nc(SC2CCCCC2)c(=O)[nH]1` the figure was 92.8%; with `O=C(CCNNC(=O)c1ccncc1)NCc1ccccc1`, 86.8%; with `CCCCCCCCOC(=O)c1ccccn1`, 91.7%. As for `OCC1OC(OC2C(O)C(CO)OC2(CO)OC2OC(CO)C(O)C(O)C2O)C(O)C(O)C1O` (stereo not given), the growth is 93.1%. For `CCCCNC(=O)C(=O)NCCCC` the value was 102%; for `c1ccc(Sc2ccccc2)cc1`, 104%. Turning to `O=C(c1ccc(O)cc1)c1ccc(O)cc1`, the growth was 97.4%. `CCCC[P+](c1ccccc1)(c1ccccc1)c1ccccc1`: the growth was 41%. With `CC1(C)N=C(N)N=C(N)N1c1ccc(Cl)cc1`, the growth is 24.6%. With `CC[N+](C)(CC)CCO`, the growth was 101%. Turning to `Cc1ccc(C(=O)c2ccccc2)c(C)c1`, the growth was 93.7%. On to `O=S(=O)(O)C(Nc1ccccc1)c1ccccc1` (stereo not given), for which the growth is 93.8%. Regarding `OCCN1CCOCC1`, the growth is 105%. In the case of `CC(C)OC(C(=O)O)c1ccccc1` (stereo not given), the growth was 88.5%. On to `CC(C)(C)n1nc(C2CC2)c(Br)c1NC(=O)c1ccccc1F`, for which the growth is 99.1%. As for `Cc1cc(C)c(CC(=O)O)c(C)c1`, the growth was 96.5%. Take `O=c1c2ccccc2c(Br)c(Br)c2ccccc12`: the growth was 3.1% (active). Regarding `COc1ccc(/C(C#N)=C2C=C/C(=N/O)c3ccccc3\2)cc1`, the growth is 9.34% (active). As for `CC(=O)Nc1cccc(Cl)c1C`, the growth was 96.8%.

For the compound `COc1ccccc1NC(=O)C1=C(C)NC(C)=C(C(=O)Nc2ccccc2OC)C1c1cccc([N+](=O)[O-])c1`, the growth is 69.1%. As for `S=c1[nH]ccn1-c1ccccc1Cl`, the growth is 100%. With `CCOC(=O)CNN` the figure was 90.6%.
